# Laboratory results: PubChem BioAssay
# Calls of active or inactive are those of the source.
# Experiment: A549 lung cancer cell viability effects, profiling panel, resazurin fluorescence, 24 h, PK04 Diversity Set (AID 1171)
# Details: higher = more signal, called active from +8 up or from −8 down
# Further: test concentration not given here.
row,SMILES,z-score
1,CCOC(=O)C[C@H]1[C@H](OC(=O)c2ccccc2-c2ccccc2)[C@@H](NC(=O)c2ccc3ccccc3n2)c2cc(OCCCO)ccc2N1C(=O)c1ccccc1,0.143 (inactive)
2,COC(=O)[C@@]1(Cc2ccc(OC)cc2)[C@H]2c3cc(C(=O)N4CCCC4)n(Cc4ccc(S(C)(=O)=O)cc4)c3C[C@H]2CN1C(=O)c1ccccc1,0.105 (inactive)
3,C=C[C@@H](C)[C@@H](OC(=O)Nc1ccc(SC)cc1)c1ccc(OCCO)cc1,0.491 (inactive)
4,NCCCCCNC(=O)[C@@H]1C[C@@H]2C(=O)N3CCC[C@H]3C(=O)N2[C@@H]1c1ccc(O)cc1,-0.234 (inactive)
5,O=C1OCCC/C=C\[C@H]2OC34C=CCN(c5ccc6ccccc6c5)C(=O)[C@H]3N(CCCO)C(=O)[C@@H]4C12 (stereo not given in full),0.252 (inactive)
6,CC(=O)NCCCC[C@@H]1NC(=O)[C@@H]2C[C@H](C(=O)NCCCCCCN)[C@H](c3cccc(OCCO)c3)N2C1=O,-0.358 (inactive)
7,COCCOC(=O)N1C(=O)[C@@]2(c3cc(C#CCNC(N)=O)ccc31)[C@H](c1ccc(OCCO)cc1)N1[C@H](c3ccccc3)[C@H](c3ccccc3)OC(=O)[C@H]1[C@@H]2C(N)=O,0.266 (inactive)

# Experiment: HepG2 liver cancer cell viability effects, profiling panel, resazurin fluorescence, 24 h, PK04 Diversity Set (AID 1172)
# Details: higher = more signal
row,SMILES,z-score
1,CC(C)(C)OC(=O)CC[C@]1(C(=O)N2CCCCC2)COC(c2ccc(OCCCO)cc2)=N1,2.29
2,O=C1[C@@]23C=C(Br)[C@H](C[C@@H]2COC3)[C@@]12CO2,-0.198
3,O=C1C[C@@](C(=O)NCc2ccccc2)(c2ccc([N+](=O)[O-])cc2)[C@@H](c2ccc(CO)cc2I)N1CC12CC3CC(CC(C3)C1)C2,-1.28
4,O=C1C[C@@](C(=O)NCC(F)(F)F)(c2ccc([N+](=O)[O-])cc2)[C@@H](c2ccc(CO)cc2)N1CC12CC3CC(CC(C3)C1)C2,-1.85
5,CN1C(=O)C2C=CC(C(O)c3ccc(I)cc3)N(Nc3ccccc3)C2C1=O (stereo not given),-1.25
6,COc1cc(C(O)C2C=CC3C(=O)N(Cc4ccccc4)C(=O)C3N2n2cnnc2)cc(OC)c1OC (stereo not given),0.462
7,C=C(COC)/C(=C/C[C@@H](OC(=O)c1ccncc1)c1ccccc1OCCO)c1cc(C(=O)OC)ccc1OC,0.106
8,CC(C)C[C@@H]1NC(=O)[C@@]23C(=O)N[C@@H](Cc4ccccc4)C2[C@H](C)[C@@]2(C)O[C@H]2C3/C=C/C/C=C\CNC(=O)[C@@H](C)NC1=O (stereo not given in full),0.833
9,CCCNC(=O)[C@@]1(Sc2ccc(C)cc2)CC(=O)N(C(C)C)[C@@H]1c1ccc(CO)cc1I,-0.202
10,CN1C(=O)C2C(C1=O)C1C=C(CCCO)C2C(c2cccs2)N1Cc1cc2c(cc1Br)OCO2 (stereo not given),-0.0567
11,C=C(CCCC)/C(=C/C[C@H](OC(C)=O)c1ccc(OCCO)cc1)c1cc(C(=O)OC)ccc1OC,0.757
12,COC(=O)[C@@]1(Cc2ccc(OC)cc2)[C@H]2c3cc(C(=O)N4CCCC4)n(Cc4ccc(OC(F)(F)F)cc4)c3C[C@H]2CN1C(=O)c1ccccc1,-0.0938
13,CS(=O)(=O)CCOC(=O)C1=CC(CCCO)=CC(C2CC2)N(Cc2cccc(OC(F)(F)F)c2)C=C1C(=O)OCCS(C)(=O)=O (stereo not given),0.0407
14,COC(=O)C1=CC(CCCO)=CC(C)N(Cc2cccc(OC(F)(F)F)c2)C=C1C(=O)OC (stereo not given),0.0252
15,[N-]=[N+]=NCc1ccccc1[C@@H]1OC(c2ccc(OCCCO)cc2)=N[C@]1(Cc1ccccc1)C(=O)NCCN1CCOCC1,-0.195
16,CC(C)C(=C=CC[C@@H](O)c1cccc(OCCO)c1)C[C@@H](O)c1ccccn1,0.828
17,O=C(NCC(O)CO)[C@@]1(CCS(=O)(=O)c2ccccc2)COC(c2ccc(OCCCO)cc2)=N1 (stereo not given in full),0.114
18,CCOC(=O)C1=C[C@@H](c2ccccc2)N(S(=O)(=O)c2ccc(C)cc2)[C@H]1c1ccccc1,-0.443
19,CC(C)OC(=O)CC(=O)CC(O)c1ccc([N+](=O)[O-])cc1 (stereo not given),-0.55
20,COC(=O)C1N=C(c2ccc(OCCCO)cc2)N(c2ccccc2)O1 (stereo not given),0.863
21,NC(=O)NCC#Cc1ccc2c(c1)[C@]1(C(=O)N2)[C@H](C(=O)N2CCN(c3ncccn3)CC2)[C@H]2C(=O)O[C@H](c3ccccc3)[C@H](c3ccccc3)N2[C@@H]1c1ccc(OCCO)cc1,0.906
22,[N-]=[N+]=Nc1ccccc1C[C@]1(C(=O)O)N=C(c2ccc(OCCCO)cc2)O[C@H]1c1ccccc1,-0.0033
23,C=C(/C(=C/C[C@@H](OC(C)=O)c1ccc(OCCO)cc1)c1cc(C(=O)OC)ccc1OC)C(C)C,-0.459
